The sample as a whole holds a higher share of hits than the screen did.
aSyn 5UTR act: Activators via SNCA 5'UTR binding, MLPCN; alpha-synuclein 5'UTR reporter, activators screen; activity score, % (tested at 7.5 µM), hits read low; actives 7.1% (n = 300,000); AID 1814, 2009; in the data active means activity score below about -60%
A number is an active result.

O=C(/C(C=Nc1cccc(C(F)(F)F)c1)=C(/O)c1ccco1)C(F)(F)F was read as aSyn 5UTR act -193.8.
Cc1ccc(/C(N)=N/OC(=O)C23CC4CC(CC(C4)C2)C3)cc1 was read as aSyn 5UTR act -185.
`C/C(=N\NC(=O)c1ccccc1O)c1ccc(NC(=O)Cc2ccccc2)cc1` gave aSyn 5UTR act -71.
`O=C(NCCOc1ccccc1)c1cc2ccccc2o1` gave aSyn 5UTR act -81.
`O=c1[nH]c2ccccc2n1CCCSc1cnc2ccccc2n1` gave aSyn 5UTR act -63.8.
Screening CC(CNC(=O)c1ccccc1Cl)c1ccccc1 (configuration not stated) returned aSyn 5UTR act -111.2.
`O=C(O)Cc1sc(N/N=C\c2ccccc2)nc1-c1ccccc1` gave aSyn 5UTR act -256.
COc1ccc2cc3c(N)c(C(=O)NCc4ccco4)sc3nc2c1 was read as aSyn 5UTR act -191.7.
Cc1cccc(NC(=S)NNC(=O)c2csc3c2CCCC3)c1 was read as aSyn 5UTR act -125.
`COc1ccc(-c2nc(SC)n(C(=O)c3ccco3)n2)cc1` gave aSyn 5UTR act -129.9.
CCOC(=O)C1CCN(C(=O)/C=C/c2cccs2)CC1 was read as aSyn 5UTR act -70.
`O=C(O)C1CC=CCC1C(=O)Nc1ccc2c(c1)OCCO2` (configuration not stated) gave aSyn 5UTR act -73.
Cc1ccc(N2Cc3ccccc3C2=S)cc1 was read as aSyn 5UTR act -154.
`COc1ccc(C(=O)N/N=C/c2ccc(SC)cc2)cc1` gave aSyn 5UTR act -65.
Screening Cc1ccc(NC(=S)NNC(=O)c2nn(C)cc2Cl)cc1 returned aSyn 5UTR act -89.8.
Screening O=C(c1cc(-c2ccc(Cl)c(Cl)c2)on1)N1CCOCC1 returned aSyn 5UTR act -151.5.
C/C=C/c1ccc(OCCn2nnc3ccccc32)c(OC)c1 was read as aSyn 5UTR act -115.0.
Screening CCCOc1ccc(-c2nnc(-c3ccncc3)o2)cc1 returned aSyn 5UTR act -80.4.
For Cc1ccc(/C=N/NC(=O)c2n[nH]c3c2CCCC3)cc1 the results were aSyn 5UTR act inactive.
`O=C(Nc1ccc(NC(=O)c2ccco2)cc1)c1cnccn1` gave aSyn 5UTR act -67.0.
O=C(Nc1ccc(O)c2c(=O)cc(-c3cccc(Cl)c3)oc12)c1cccc(Cl)c1 was read as aSyn 5UTR act inactive.
`N#C/C(=C\c1ccc(O)c([N+](=O)[O-])c1)c1nc2ccccc2s1` gave aSyn 5UTR act -66.
COc1ccc(C(=O)Nc2ccc3ccccc3c2)cc1OC was read as aSyn 5UTR act -176.
`Cc1nc2ccccn2c1C(=O)N/N=C/c1ccc([N+](=O)[O-])o1` gave aSyn 5UTR act -81.
Screening Cn1c(N/N=C/c2cc3ccccc3nc2Cl)nc2ccccc21 returned aSyn 5UTR act -127.
Screening C/C(N)=C(/C#N)C(=O)COC(=O)c1cc2c(s1)CCC(C)C2 (configuration not stated) returned aSyn 5UTR act -73.
For NC(=O)CSc1nc2sc(-c3ccccc3)cc2c(=O)n1N the results were aSyn 5UTR act -63.5.
Screening CCc1ccc(OCc2cnc(Cl)s2)cc1 returned aSyn 5UTR act -78.
COc1ccc(/C(N)=N/OC(=O)COc2ccccc2Cl)cc1 was read as aSyn 5UTR act -141.5.
CCc1ccc(C(=O)Cn2ncc(Cl)c(Cl)c2=O)cc1 was read as aSyn 5UTR act -64.0.
COc1ccnc(Oc2ccc(C)cc2)c1C#N was read as aSyn 5UTR act -81.
`C/C(=N\NC(=O)c1ccc2c(c1)OCO2)c1ccc2c(c1)OCO2` gave aSyn 5UTR act -83.
`Cn1ccc(C(=O)Nc2ccc(Br)cc2Br)n1` gave aSyn 5UTR act -79.
`Cc1cc(OCc2cc(C(=O)NC(C)c3c(C)nn(C)c3C)no2)cc(C)c1Cl` (configuration not stated) gave aSyn 5UTR act -114.4.
For Cc1cc(NC(=O)CSc2nc3c(cc2C#N)CCCC3)no1 the results were aSyn 5UTR act -74.
Screening CCOc1ccc(C(=O)Cc2cc(OC)c(OC)cc2[N+](=O)[O-])cc1 returned aSyn 5UTR act -80.
`COC(=O)c1ccccc1N/C=C/C(=O)c1ccc(Br)cc1` gave aSyn 5UTR act -132.
Screening Cc1c(OCC(=O)NC2CC(C)(C)NC(C)(C)C2)ccc2c1oc(=O)c1ccccc12 returned aSyn 5UTR act -107.
Screening Cc1nc2sc(-c3ccccc3)cc2c(=O)n1/N=C/N(C)C returned aSyn 5UTR act -156.4.
Screening COc1ccc(C(=O)Nc2ccc(NC(=O)c3ccccc3OC)nc2)cc1 returned aSyn 5UTR act -96.
For CCCc1cc(C(=O)Nc2ccccc2SC)no1 the results were aSyn 5UTR act -155.5.
Screening O=C1c2ccccc2-c2c1nc1c([n+]2[O-])CCCC1 returned aSyn 5UTR act -96.7.
CCOC(=O)c1sc(Nc2nc3c(F)cccc3s2)cc1C was read as aSyn 5UTR act -279.6.
Cc1ccc(C2NC(=O)c3c(sc4c3CCN(C)C4)N2)s1 (configuration not stated) was read as aSyn 5UTR act -72.1.
For O=C(COc1ccc(F)cc1)N1CCC(c2ccccc2)C1 (configuration not stated) the results were aSyn 5UTR act -134.
Screening Nc1ccc(/C=C/C(=O)c2cccs2)cc1 returned aSyn 5UTR act -134.9.
`CN(C)CCN(C(=O)c1ccc2c(c1)OCCO2)c1nc2c(Cl)cccc2s1` gave aSyn 5UTR act -97.
`O=C(/C=C/c1ccccc1)NCCc1c[nH]c2ccccc12` gave aSyn 5UTR act -111.2.
CCc1cccc2c1NC(=O)C21N2CCCC2C(C(=O)c2ccc3ccccc3c2)C12C(=O)Nc1ccccc12 (configuration not stated) was read as aSyn 5UTR act -96.6.
`CC(C)(C)Cc1nc(-c2ccccn2)no1` gave aSyn 5UTR act -99.
For CN1/C(=C/C=C(/C#N)C(N)=O)C(C)(C)c2ccccc21 the results were aSyn 5UTR act -146.
`O=[N+]([O-])c1ccc(N=Cc2sc3ccccc3c2O)cc1` gave aSyn 5UTR act -68.3.
c1ccc(CSc2n[nH]c(-c3ccco3)n2)cc1 was read as aSyn 5UTR act -64.
`Cc1ccc(S(=O)(=O)c2nc(S(C)(=O)=O)sc2N2CCOCC2)cc1` gave aSyn 5UTR act -72.
Screening O=[N+]([O-])c1cccc(/C=N/Nc2cc(N3CCOCC3)ncn2)c1 returned aSyn 5UTR act -90.0.
For CCc1ccc(NC(=O)N2CCCCCC2)cc1 the results were aSyn 5UTR act -123.6.
For O=C(NCCOc1ccccc1)c1cncc(Br)c1 the results were aSyn 5UTR act -92.
COc1ccc(Cl)cc1C(=O)O/N=C(\N)c1ccccn1 was read as aSyn 5UTR act -159.
`Cc1cc(C)n2ncc(C(=O)Nc3ccc(Cl)c(Cl)c3)c2n1` gave aSyn 5UTR act -106.
Screening O=C(N[C@@H](Cc1ccccc1)C(=O)NC1CCCCCC1)c1ccco1 returned aSyn 5UTR act -78.
Brc1ccc(-c2csc(-c3c[nH]c4ccccc34)n2)cc1 was read as aSyn 5UTR act -183.
CCN(CC)c1ccc(NC(=O)C2CC3CCC2C3)cc1 (configuration not stated) was read as aSyn 5UTR act -68.
`O=C(NCc1cccnc1)c1ccc(-c2cc3ccccc3oc2=O)cc1` gave aSyn 5UTR act -139.
Screening Cc1cc(O)cc(O)c1-c1onc(C(F)(F)F)c1-c1cscn1 returned aSyn 5UTR act -78.
For Cc1cc(/C=C2\Cc3ccccc3C2=O)c(C)n1-c1ccccc1 the results were aSyn 5UTR act inactive.
Screening COC(=O)N1N=C(c2ccccc2)CC1(O)C(F)(F)F (configuration not stated) returned aSyn 5UTR act -64.7.
Screening Cc1ccccc1S(=O)(=O)Oc1ccc2ccc(O)cc2c1 returned aSyn 5UTR act -131.1.

Bioassay records as filed in PubChem.
